This is an account of results in PubChem BioAssay AID602144 (Vanderbilt Specialized Chemistry Center, 2011).

Activity calls are given as the source filed them. Rule as the data show it: active = remaining activity below about 50%; inactive = the rest.

Sequence of Phospholipase D1 (Homo sapiens) (Q13393 whole entry, looked up): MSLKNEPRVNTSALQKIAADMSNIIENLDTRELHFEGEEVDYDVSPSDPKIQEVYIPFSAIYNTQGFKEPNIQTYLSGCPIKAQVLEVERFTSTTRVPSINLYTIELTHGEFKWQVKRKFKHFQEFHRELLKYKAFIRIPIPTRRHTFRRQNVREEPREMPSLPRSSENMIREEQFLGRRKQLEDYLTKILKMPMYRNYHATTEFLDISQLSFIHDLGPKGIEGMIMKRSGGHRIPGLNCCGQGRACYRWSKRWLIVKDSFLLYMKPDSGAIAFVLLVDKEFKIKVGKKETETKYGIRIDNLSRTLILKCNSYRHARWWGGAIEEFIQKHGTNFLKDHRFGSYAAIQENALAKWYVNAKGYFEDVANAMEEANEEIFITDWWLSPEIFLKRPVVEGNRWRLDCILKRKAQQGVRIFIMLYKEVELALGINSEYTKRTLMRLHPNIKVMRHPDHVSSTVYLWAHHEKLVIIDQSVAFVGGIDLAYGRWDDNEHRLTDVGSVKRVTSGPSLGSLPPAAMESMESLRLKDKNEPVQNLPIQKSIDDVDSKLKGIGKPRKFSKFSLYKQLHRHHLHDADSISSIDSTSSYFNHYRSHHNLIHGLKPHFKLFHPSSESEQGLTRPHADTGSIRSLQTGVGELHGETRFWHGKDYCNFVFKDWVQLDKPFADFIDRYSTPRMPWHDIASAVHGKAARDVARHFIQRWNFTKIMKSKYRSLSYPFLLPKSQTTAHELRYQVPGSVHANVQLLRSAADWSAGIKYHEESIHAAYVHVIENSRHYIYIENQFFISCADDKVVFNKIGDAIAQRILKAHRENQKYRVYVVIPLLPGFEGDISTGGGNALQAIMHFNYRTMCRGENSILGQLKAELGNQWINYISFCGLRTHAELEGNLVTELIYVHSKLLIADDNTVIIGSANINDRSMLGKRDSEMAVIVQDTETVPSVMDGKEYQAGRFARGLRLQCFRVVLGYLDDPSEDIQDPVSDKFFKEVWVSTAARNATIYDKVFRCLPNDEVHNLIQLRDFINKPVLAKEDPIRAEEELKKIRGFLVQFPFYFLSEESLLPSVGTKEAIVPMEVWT
Sequence of Phospholipase D1 (Homo sapiens) (Q13393 whole entry, looked up): as above

This test has as its target Phospholipase D1 (Homo sapiens) (UniProt Q13393). The test can be described thus: cellular phospholipase D1 activity inhibition – Calu-1 cells, single concentration (AID 602144).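 Also: tested at 200 nM.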 The note with it: cellular PLD1 activity, active compounds read low.
The term remaining activity denotes the signal under treatment as a percentage of the control signal. Turning to `O=C(NCCN1CCC(n2c(=O)[nH]c3ccccc32)CC1)C(c1ccccc1)(c1ccccc1)c1ccccc1`, the remaining activity is 99% (inactive).

In the case of `O=C(NCCN1CCC2(CCc3ccccc32)CC1)c1ccc2ccccc2c1`, the remaining activity is 124% (inactive).

`C[C@@H](CN1CCC(n2c(=O)[nH]c3cc(I)ccc32)CC1)NC(=O)C1CC1c1ccccc1` (stereo not given in full): the remaining activity is 19.9% (active).

Consider `Cn1c(C2CCN(CC3(N)CCCC3)CC2)nc2ccccc21` (tested in a mixture with another compound), for which the remaining activity is 95% (inactive).

For `CN1CCC2(CCN(CCNC(=O)c3ccc4ccccc4c3)CC2)C1=O`, the remaining activity is 120% (inactive).

As to `COc1ccc2c(c1)c(CC(=O)NCCN1CCC(n3c(=O)[nH]c4ccccc43)CC1)c(C)n2C(=O)c1ccc(Cl)cc1`, the remaining activity is 98.1% (inactive).

Regarding `CN1CCC2(CCN(CCNC(=O)[C@H]3C[C@@H]3c3ccccc3)CC2)C1=O`, the remaining activity was 107% (inactive).

On to `Cc1ccc(C(=O)N[C@@H](C)CN2CCC(n3c(=O)[nH]c4cc(Br)ccc43)CC2)cc1`, for which the remaining activity was 13% (active).

Take `CS(=O)(=O)N1CC2(CCN(CCNC(=O)c3cnc4ccccc4c3)CC2)c2ccccc21`: the remaining activity was 99.4% (inactive).

`O=C(NCCN1CCC2(CCc3ccccc32)CC1)c1cnc2ccccc2c1`: the remaining activity is 113% (inactive).

As for `O=C(NCCN1CCN(c2ccccn2)CC1)c1ccc(Cl)cc1`, the remaining activity was 153% (inactive).

Take `C[C@@H](CN1CCC(n2c(=O)[nH]c3ccccc32)CC1)NC(=O)c1cc2ccccc2s1`: the remaining activity was 28% (active).

Take `O=C(NCCN1CCC(n2c(=O)[nH]c3ccccc32)CC1)Nc1cccc(F)c1`: the remaining activity was 20.1% (active).

Take `O=c1[nH]c2ccccc2n1C1CCN(CCNC(=S)Nc2ccc(Cl)c(Cl)c2)CC1`: the remaining activity was 170% (inactive).

In the case of `C[C@@H](CN1CCC2(C=Cc3ccccc32)CC1)NC(=O)c1ccc2ccccc2c1`, the remaining activity was 102% (inactive).

As for `C[C@@H](CN1CCC(n2c(=O)[nH]c3ccccc32)CC1)NC(=O)Cc1cccs1`, the remaining activity is 101% (inactive).

Turning to `C[C@@H](CN1CCC(n2c(=O)[nH]c3ccccc32)CC1)NC(=O)CCc1ccc(F)cc1`, the remaining activity was 53.9% (inactive).

For `O=C(NCCN1CCC(n2c(=O)[nH]c3ccccc32)CC1)c1cccc(Cl)n1`, the remaining activity is 37.8% (active).

Take `O=C(NCCN1CC=C(n2nnc3cc(C(F)(F)F)ccc32)CC1)c1cnc2ccccc2c1`: the remaining activity was 44.5% (active).

As to `Cc1ccc(C(=O)NCCN2CCN(c3ccccn3)CC2)cc1`, the remaining activity is 111% (inactive).

With `O=C(NCCN1CCC(n2c(=O)[nH]c3cc(Cl)ccc32)CC1)c1ccc2ccccc2c1`, the remaining activity was 10.3% (active).

For the molecule `O=C(NCCN1CCC(n2c(=O)[nH]c3ccccc32)CC1)c1cccc2ccc3ccccc3c12`, the remaining activity was 75.2% (inactive).

On to `O=C(NCCN1CCC(C(=O)Nc2ccccc2)CC1)c1ccc2ccccc2c1`, for which the remaining activity was 102% (inactive).

For `O=c1[nH]c2ccccc2n1C1CCN(CCNS(=O)(=O)c2cccc3cccnc23)CC1`, the remaining activity is 121% (inactive).

`O=C(NCCN1CCN(c2ccncc2)CC1)c1ccc(Cl)cc1`: the remaining activity was 121% (inactive).

Take `O=C1c2ccccc2C(=O)N1CCN1CCC(n2c(=O)[nH]c3cc(Cl)ccc32)CC1`: the remaining activity was 107% (inactive).

Regarding `C[C@@H](CN1CCC(n2c(=O)[nH]c3ccccc32)CC1)NC(=O)c1cccnc1`, the remaining activity was 41.1% (active).

Regarding `Cc1ccc(C(=O)NCCN2CCN(c3ccncc3)CC2)cc1`, the remaining activity is 148% (inactive).

Take `O=C(NCCN1CCC(C(=O)NCCc2ccccn2)CC1)c1ccc2ccccc2c1`: the remaining activity is 101% (inactive).

In the case of `Cn1c(C2CCN(CCN)CC2)nc2ccccc21` (tested in a mixture with another compound), the remaining activity was 75% (inactive).

`O=C(CCN1CCC(n2c(=O)[nH]c3ccccc32)CC1)NCc1ccc(Cl)cc1`: the remaining activity was 98.9% (inactive).

Turning to `O=C(NCCN1CCC2(CC1)CCN(c1ccccc1)C2=O)c1cnc2ccccc2c1`, the remaining activity is 109% (inactive).

Take `O=C1c2ccccc2C(=O)N1CCCN1CCC(c2nc3ccccc3[nH]2)CC1`: the remaining activity is 95.3% (inactive).

As to `O=C(NCCN1CCC(n2c(=O)[nH]c3ccccc32)CC1)C1CCCCCCCCCC1`, the remaining activity is 85.9% (inactive).

With `O=C(NCCN1CCC(n2c(=O)[nH]c3ccccc32)CC1)c1ccccc1-c1ccccc1`, the remaining activity is 92.1% (inactive).

On to `CS(=O)(=O)NCCN1CCC(n2c(=O)[nH]c3ccccc32)CC1`, for which the remaining activity is 88% (inactive).

As for `O=C(c1ccc2ccccc2c1)N1CCC(n2c(=O)[nH]c3cc(Cl)ccc32)CC1`, the remaining activity was 77.3% (inactive).

As for `O=C(NCCN1CCC(n2c(=O)n(C(=O)c3ccc(Cl)cc3)c3ccccc32)CC1)c1ccc(Cl)cc1`, the remaining activity was 27.8% (active).

Turning to `COc1cccc(C(=O)NCCN2CCC(n3c(=O)[nH]c4ccccc43)CC2)n1`, the remaining activity was 39.7% (active).

Consider `O=C(NCCN1CCN(c2ccncc2)CC1)c1ccc(F)cc1`, for which the remaining activity is 126% (inactive).
